Data on 28 compounds can be found in PubChem BioAssay AID750 (Sanford-Burnham Center for Chemical Genomics, 2007).

In all, about 86,000 compounds went through this assay and about 140 (0.16%) were called active. What follows is part of a selection rich in actives, with near analogues and random picks from the rest. Unmarked numbers belong to inactive results.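 How the source made its calls: active means activation factor of at least 2 for MT1-MMP transcription at 10 µM; inactive means the rest.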

The nature of this assay: MT1-MMP promoter reporter activation – cell-based, luciferase luminescence, primary screen (AID 750). The settings on record: HT1080 MT1-MMP promoter luciferase reporter, overnight, at 10 µM, hits give high values.
For `OC(CN1C2=NCCCN2c2ccccc21)c1ccc(Br)cc1` (stereo not drawn), the activation factor was 1.2.

Consider `Cc1ccc(-n2nc3cc(C)c(NC(=O)c4cccnc4)cc3n2)cc1`, for which the activation factor is 1.5.

In the case of `Cn1c(Cc2cccc3ccccc23)nnc1SCC(=O)N1CCN(c2cccc(Cl)c2)CC1`, the activation factor is 1.1.

As to `CS(=O)(=O)N1CCN(c2cccc(Cl)n2)CC1`, the activation factor was 1.2.

Turning to `CCOC(=O)CN1C(=O)C(=O)c2cc(C)ccc21`, the activation factor was 1.1.

For `O=C(NCc1ccc2c(c1)OCO2)C12CC3CC(CC(C3)C1)C2`, the activation factor is 1.

Regarding `O=C(NCCN1CCN(Cc2ccccc2)CC1)c1cc2c(=O)[nH]c3ccccc3c2s1`, the activation factor is 1.

As to `COc1ccc(C2C(C(C)=O)=C(O)C(=O)N2c2nccs2)cc1` (stereo not drawn), the activation factor was 1.

For `COc1ccc(C)cc1NC(=O)CCS(=O)(=O)c1cccc2nonc12`, the activation factor is 1.

As for `Cc1ccc(S(=O)(=O)NC(=O)COc2ccccc2C)cc1`, the activation factor is 1.2.

Take `CN(C)c1ccnc2sc3c(=O)n(-c4ccc(Cl)cc4)cnc3c12`: the activation factor is 1.5.

`COc1ccc(C2C(C(C)=O)=C(O)C(=O)N2Cc2cccnc2)cc1` (stereo not drawn): the activation factor is 1.2.

Take `CCCc1nnc(NC(=O)c2cccs2)s1`: the activation factor was 1.4.

With `CCCNC(=O)c1ccc(Cl)c(Cl)c1`, the activation factor was 1.

For `O=C(NC(=O)c1ccccc1)NC(=O)c1ccccc1`, the activation factor was 1.

Turning to `c1ccc(C(c2ccccc2)N2CCN(Cc3nnnn3C3CCCCC3)CC2)cc1`, the activation factor is 2 (active).

Regarding `COc1ccccc1CCNC(=O)c1cnccn1`, the activation factor was 1.2.

Consider `CCCCNC(=O)C1CCCN(S(=O)(=O)c2ccc(S(=O)(=O)NCC(C)C)cc2)C1` (stereo not drawn), for which the activation factor was 1.2.

Take `Cc1ccc(SCC(=O)c2cc(C)c(OC(=S)N(C)C)c(C)c2)cc1`: the activation factor is 1.9.

`Cc1ccc(C(CC(=O)O)Nc2nc(N3CCCCC3)nc(N3CCCCC3)n2)cc1` (stereo not drawn): the activation factor is 2 (active).

As to `O=C(NCCSCc1ccccc1)c1ccc(Cl)c(S(=O)(=O)N2CCOCC2)c1`, the activation factor was 1.1.

Take `Cc1ccc(OCC(=O)N2CCN(C(=O)c3cccnc3)CC2)cc1`: the activation factor is 1.

Take `CCc1ccc(CNC(=O)C2CCCN(c3nc4ccccc4o3)C2)cc1` (stereo not drawn): the activation factor was 1.1.

For `COC(=O)c1ccc(S(=O)(=O)N2CCC(c3nc4ccccc4o3)CC2)cc1`, the activation factor is 1.1.

Take `Cc1cc(NC(=O)CN2CCCC(C)C2)n(-c2nc3ccccc3s2)n1` (stereo not drawn): the activation factor was 1.2.

For `CCOc1ccc(S(=O)(=O)NCCSc2ccccc2)cc1`, the activation factor was 1.1.

For the compound `COc1ccccc1NC(=O)/C=C/C(N)=O`, the activation factor is 1.3.

On to `OC(COCCC12CC3CC(CC(C3)C1)C2)CN1CCCCC1` (stereo not drawn), for which the activation factor is 1.1.
